From PubChem
In the library only some 12% were active in any assay of this set; here they are far more common.
PLK1 PBD inh: blocks phosphopeptide binding to human PLK1 polo-box domain; P53350; Plk1 PBD binding of FITC phosphopeptide, fluorescence polarization; Potency, µM, actives largely listed as inhibitors; hit rate 2.8% among 360,000; AID 720504; note: series mostly up to about 57 µM; nearly all actives have a fitted effect of over 65% in size
PI5P4Ka inh: PI5P4K alpha (human) kinase inhibition | P48426 | PI5P4Kalpha enzyme, ADP-Glo luminescence, 60 min; active compounds read low | max response, % | hit rate 1.2% among 330,000; active = max response of -50% or lower; inconclusive = between -30% and -50%; inactive = -30% or higher; note: value at the top dose of about 77 µM
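Single end-point luminescence (ADP-Glo) quantified ADP from PI5P4Kalpha turnover; ATP 5 microM final, 1 h at RT, 0.1% CHAPS and 0.28 mM EGTA in HEPES pH 7.4.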
BAZ2B inh: inhibitors of human BAZ2B bromodomain; Q9UIF8; AID 504333; Potency, µM (titrated, usually from 114 µM), hits mostly inhibitors; AlphaScreen BAZ2B-H3K14Ac peptide displacement; hit rate 4.4% among 360,000; note: nearly all actives have a fitted effect of over 60% in size
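Protein-peptide AlphaScreen: BAZ2B 50 nM, b-H3K14Ac 50 nM, 1x PBS pH 7.4 + 0.01% Tween-20. Preincubation 30 min RT; cpd 30 min RT (top 110 uM); beads 20 min RT, light-protected.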
G9a inh: G9a (human) methyltransferase inhibition. Potency, µM (doses to about 102 µM), usual class: inhibitors. hit rate 8.8% among 350,000. G9a H3K9 monomethylation, AlphaScreen, 2 h. Q96KQ7. AID 504332; note: nearly all actives have a fitted effect of over 75% in size
Target sequence (Q96KQ7 913-1193 limits assumed): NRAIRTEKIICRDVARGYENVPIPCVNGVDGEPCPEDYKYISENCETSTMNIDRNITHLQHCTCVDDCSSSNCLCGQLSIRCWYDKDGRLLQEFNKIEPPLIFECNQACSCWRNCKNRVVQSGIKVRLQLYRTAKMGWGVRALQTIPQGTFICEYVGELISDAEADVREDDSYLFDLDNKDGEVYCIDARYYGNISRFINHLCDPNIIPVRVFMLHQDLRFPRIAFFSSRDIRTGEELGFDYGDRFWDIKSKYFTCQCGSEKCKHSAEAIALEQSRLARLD
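Compounds were preincubated with 20 nM G9a for 15 min, after which biotinylated H3K9 peptide (500 nM) and SAM (20 uM) started a 2 h room-temperature reaction. Monomethylated product was quantified by antibody-based AlphaScreen chemiluminescence.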
JMJD2A Tudor: JMJD2A Tudor domain (human) inhibition; AlphaScreen JMJD2A-Tudor / H3K4me3 peptide binding; Potency, µM (series often up to 114 µM), usual class: inhibitors; hit rate 4.4% among 390,000; note: nearly all actives have a fitted effect of over 50% in size
HP1b binding inh: blocks HP1-beta chromodomain binding to methylated histone tails | AlphaScreen HP1-beta / biotin-H3K9me3 peptide binding | Potency, µM (doses to about 114 µM), usual class: inhibitors | hit rate 0.56% among 390,000; note: nearly all actives have a fitted effect of over 70% in size
Target sequence (P83916 whole entry, looked up): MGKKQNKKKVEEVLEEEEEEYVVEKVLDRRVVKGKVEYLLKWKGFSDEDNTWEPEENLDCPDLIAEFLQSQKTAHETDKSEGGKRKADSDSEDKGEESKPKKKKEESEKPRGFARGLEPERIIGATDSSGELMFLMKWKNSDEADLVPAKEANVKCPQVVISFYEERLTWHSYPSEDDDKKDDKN
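AlphaScreen: HP1-beta (50 nM) preformed 30 min with biotin-H3(1-18)K9me3 peptide (50 nM) in PBS pH 7.4, 0.01% Tween-20. Compound added for 30 min at RT, then streptavidin donor/nickel chelate acceptor beads (10 ug/mL) for 30 min.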
Numbers stand for hits; i = inactive; ? = inconclusive; nt = no result shown; ! = a repeat was not active; [ ] = remark or other dose. Unless noted, calls come from the whole dose curve; as a rule, active = well fitted curve in the direction sought with a large enough effect; inconclusive = small, poorly fitted or top-dose-only effect, or another doubt; inactive = no such curve, though single readings can be large; an effect the other way counts as inactive or inconclusive.

SMILES	PLK1 PBD inh	PI5P4Ka inh	BAZ2B inh	G9a inh	JMJD2A Tudor	HP1b binding inh
COc1cc([N+](=O)[O-])ccc1NC(=O)COC(=O)c1c[nH]c(=O)[nH]c1=O	i	i	nt	nt	i	i
CCOC(=O)N1CCN(c2nc(-c3ccc(Cl)cc3)cs2)CC1	i	nt	i	11µM	i	i
CCOC(=O)C1=C(N)n2c(s/c(=C/c3ccco3)c2=O)=C(C(=O)OC)C1c1ccco1 (stereo not drawn)	i	i	?	?	56.2µM	?
CC(OC(=O)CCCNC(=O)c1ccc(Cl)cc1)C(=O)N(C)Cc1ccccc1 (stereo not drawn)	i	i	i	nt	i	i
Nc1nc(SCc2ccccc2)ns1	?	?	i	3.98µM	79.4µM	?
CCc1ccc2[nH]c(C(=O)Nc3ccc(Br)c(C)n3)cc2c1	i	i	i	45µM	i	i
CCOC(=O)c1c(NC(=S)Nc2ccc(OC)cc2)sc2c1CCC2	?	i	?	i	i	?
COc1ccccc1NC1CCCCC1NS(=O)(=O)c1ccc(C)cc1 (stereo not drawn)	i	i	i	nt	?	i
O=C(NNc1ccccn1)C(=O)NNS(=O)(=O)c1ccc(F)cc1	i	i	39.8µM	i	i	i
COc1ccccc1NC(=O)C(=N\O)/C(C)=N/O	i	i	i	10µM	?	i
CC(=O)Nc1cc(C(=O)NCc2ccc(C)cc2)ccc1S(=O)(=O)c1ccc(Cl)cc1	nt	nt	i	i	i	i
CC1CN(C(=S)NC(=O)c2ccccc2)CC(C)O1 (stereo not drawn)	i	i	i	71µM	i	i
CCCC(=O)NC(c1ccc(OC)cc1)c1ccc2cccnc2c1O (stereo not drawn)	i	i	20µM	nt	79µM	i
COc1ccc(Nc2ccc([N+](=O)[O-])cc2[N+](=O)[O-])cc1	i	i	25µM	13µM	50µM	?
O=C(Nc1cc(-c2cccc(Cl)c2)nn1-c1ccccc1)c1ccccc1F	nt	nt	i	i	i	i
O=C(NC(=S)Nc1ccc(Cl)c(C(=O)O)c1)c1ccco1	i	i	i	?	i	i
Cn1c(=O)c2[nH]c(C3CC3)nc2n(C)c1=O	i	i	nt	nt	i	i
O=C(Nc1ccc2c(c1)OCCO2)C1C(c2ccccc2)=Nc2ccccc2N1C(=O)c1cccnc1 (stereo not drawn)	i	i	nt	nt	nt	nt
COc1ccc(N2CCN(C(=O)c3cc(S(=O)(=O)N4CCCCCC4)cn3C)CC2)cc1	nt	nt	i	?	i	i
Fc1ccc(CN2CCN(c3ncccn3)CC2)cc1	i	nt	?	10µM	10µM	?
CCn1c(CC(=O)Nc2ccc(C)cc2)n[nH]c1=S	i	i	?	5µM	3.5µM	i
COc1cc(OC)cc(N(C(=O)c2ccco2)C(C(=O)NC2CCCC2)c2ccc(N(C)C)cc2)c1 (stereo not drawn)	i	i	?	22.4µM	?	i
Cc1ccc(/C=C2/SC(=O)NC2=S)o1	19µM	-93	50µM	18µM	40µM	?
COc1ccc(CNC(=O)c2cc3c(=O)n(C)c4ccccc4c3n2C)c(OC)c1	nt	nt	i	i	i	i
COc1ccc(SCC(CC(C)C)N2CCN(C)CCC2=O)cc1 (stereo not drawn)	nt	nt	nt	nt	i	i
SMILES	PLK1 PBD inh	PI5P4Ka inh	BAZ2B inh	G9a inh	JMJD2A Tudor	HP1b binding inh
CC1(C)C=Cc2c(c3c(c4c(=O)c(-c5ccc(O)cc5)coc24)OC(C)(C)CC3)O1	i	i	i	?	?	i
COc1ccc(-n2nc(C(=O)NCCCN3CCOCC3)c3ccccc3c2=O)c(OC)c1	21µM	i	i	i	56µM	i
C/C(=N/NC(=O)CNC(=O)c1ccc2c(c1)OCO2)c1ccc2c(c1)CCCC2	i	i	nt	i	i	i
CCOC(=O)C1CCN(C(=O)CC(C)S(=O)(=O)c2ccc3c(c2)NC(=O)CO3)CC1 (stereo not drawn)	i	i	i	71µM	i	i
CN(C)CCN(C(=O)c1ccc2c(c1)OCCO2)c1nc2cc3c(cc2s1)OCO3	i	i	?	nt	?	i
CCC1(C)Nc2ccccc2C(=O)N1O (stereo not drawn)	i	i	i	50.1µM	?	i
CC(=O)C1=C(O)C(=O)N(Cc2ccco2)C1c1ccc(F)cc1 (stereo not drawn)	i	nt	i	?	i	i
CCN(CC)CCN(C(=O)c1ccc2ccccc2c1)c1nc2ccc(OC)cc2s1	i	i	?	79.4µM	?	i
CCc1cccc(C)c1NC(=O)CCCn1c(C)c2cnn(-c3ccccc3)c(=O)c2c1C	nt	nt	i	i	?	i
CCCN(Cc1cc2cc(C)ccc2[nH]c1=O)C(=O)c1cccc(Cl)c1	nt	nt	i	i	i	i
COc1cc(-c2nnc(NC(=O)CS(=O)(=O)c3ccc(C)cc3)o2)cc(OC)c1OC	i	i	45µM	i	25µM	i
C[C@@H]1O[C@@H](OC[C@@H]2O[C@H](Oc3c(-c4ccc(O)cc4)oc4cc(O)cc(O)c4c3=O)[C@@H](O)[C@H](O)[C@H]2O)[C@H](O)[C@H](O)[C@H]1O	i	i	nt	nt	i	i
O=c1/c(=C/c2ccco2)sc2n1CN(c1ccccc1)CN=2	i	i	i	12.6µM	i	i
CC(C)N(Cc1nccn1C)C(=O)CC1C(=O)NCCN1Cc1ccc(F)c(F)c1 (stereo not drawn)	i	i	i	40µM	i	i
O=C(NC(=S)N1CCCCC1)c1cccs1	i	i	i	?	i	i
CC(=O)Nc1c(Cl)cc(Cl)c2c1Cc1cc(Cl)ccc1-2	i	i	nt	nt	i	i
CCOC(=O)Cc1csc(NC(=O)c2cc3c(s2)CCCC3)n1	i	nt	i	i	i	i
CNc1ncnc(Sc2nc(N)nc3nc[nH]c23)c1[N+](=O)[O-]	?	i	nt	nt	32µM	i
CC/C(O)=C(\C#N)c1nnc2n1CCCCC2	i	nt	79µM	i[0.501 µM]	3.5µM	i
Cc1cc(C)cc(NC(=O)Cn2c(C)cc(C)c(C#N)c2=O)c1	nt	nt	i	i[12.7 µM]	i	i
Cc1ccc(S(=O)(=O)NNC(=O)C23CCC(CC2)C3)cc1	i	i	nt	nt	nt	nt
CN(Cc1cccc(F)c1)CC(O)COCc1ccccc1Cl (stereo not drawn)	i	i	nt	56µM	22µM	?
CCC(C(=O)Nc1cc(OC)ccc1OC)n1nc(-c2ccccc2)c2c(c1=O)CCCC2 (stereo not drawn)	nt	nt	?	?	?	i
Cc1cc(=O)[nH]c(NN=C(CC(C)C)CC(C)C)n1	i	i	i	?	?	i
Cc1noc(C)c1C(=O)N1CCC2(CC1)CN(c1cccc(-c3ccccc3)c1)C2	nt	nt	nt	i[12.7 µM]	nt	nt
Cc1cccc(C)c1NC(=O)/C(C#N)=C/c1ccc(-c2ccc(C(=O)O)cc2)o1	i	?	?	45µM	i	i
CCN(CC)CCN(C(=O)c1cc2ccccc2cc1OC)c1nc2ccc(OC)cc2s1	i	i	?	44.7µM	?	i
O=C(Nc1ccc(C(=O)N2CCN(c3ccccc3F)CC2)cc1)c1nsc2ccccc12	nt	nt	i	i	i	i
O=C(C1=C(O)C(=O)N(CCN2CCOCC2)C1c1cccc(Br)c1)c1cccs1 (stereo not drawn)	i	i	i	56µM	i	i
